Rows were chosen to be rich in hits. Some 21% of all compounds tested hit in one or more screens of this group.
NS1 function inh: inhibitors of influenza NS1 protein function. Potency, µM (highest dose often 46.1 µM), without a hit: at the highest dose activity, positive = more growth. 0.4% of 270,000 active; calls by dose curve; also: potency is read from the fitted curve at half-maximal effect; actives are rising curves; nearly all actives have a fitted effect of over 50% in size
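A cell-based growth assay was used: compounds that relieve NS1-induced slow growth of budding yeast raise OD600. Assay medium was yeast nitrogen base with ammonium sulphate and -URA supplement, pH 6.0, with 2% galactose.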
Pf growth 48h: P. falciparum growth inhibition at 48 hours (one generation). Potency, µM (series often up to 28.7 µM), for the others: top-dose activity change, negative = inhibition, usual class: inhibitors. P. falciparum luciferase growth in erythrocytes, 48 h. AID 504832. 5.9% of 310,000 active; also: potency is read from the fitted curve at half-maximal effect; % is scaled to controls: 0 for no effect and ±100 for the full control effect
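Firefly luciferase activity from engineered P. falciparum reports growth; inhibitors lower the luminescent signal. Cultures contained 2% hematocrit erythrocytes at 0.1% final parasitemia.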
Cycloheximide cs: counter-screen hit for Shiga toxin inhibitors, cycloheximide; 12% of 300,000 active; cell reporter, cycloheximide protein synthesis inhibition counterscreen; max response, %; AID 2314; in the data active = max response mostly above about 13%, no sharp cut-off; inactive = mostly below about 14%; also: read at 38.3 µM for the half of the compounds with a filed dose; 0% is about no effect
Shiga inhibitor: inhibitors of Shiga toxin in Vero cells | inhibition, % at 38.7 µM | AID 2315 | Vero cells, Shiga toxin protein synthesis inhibition reporter | 9.2% of 290,000 active; in the data active = inhibition mostly above about 28%, no sharp cut-off; inactive = mostly below about 43%; also: 0% is about no effect
Pf growth 96h: P. falciparum growth inhibition at 96 hour, primary screen for plastid delayed-death inhibitors | Potency, µM (highest dose often 28.7 µM), for inactives: at the top dose activity change, negative = inhibition, hits mostly inhibitors | 6.9% of 320,000 active | AID 504834 | P. falciparum luciferase reporter growth, 96 h; also: potency is read from the fitted curve at half-maximal effect; % is scaled to controls: 0 for no effect and ±100 for the full control effect
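P. falciparum expressing integrated firefly luciferase grown in erythrocytes (2% hematocrit, 0.05% parasitemia final) with compounds for 96 hours at 37 C, 5% CO2. Growth inhibition read as loss of luminescence after adding luciferase detection reagent.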
FBPA Giardia inh: inhibitors of Giardia lamblia fructose-1,6-bisphosphate aldolase. A8B2U2. purified Giardia FBPA. Potency, µM (highest dose often 59.6 µM), without a hit: at the highest dose activity, negative = inhibition, hits mostly inhibitors. 0.71% of 290,000 active. AID 2451; also: potency is read from the fitted curve at half-maximal effect; % is scaled to controls: 0 for no effect and ±100 for the full control effect; nearly all actives have a fitted effect of over 55% in size
Target sequence (A8B2U2 whole entry, looked up): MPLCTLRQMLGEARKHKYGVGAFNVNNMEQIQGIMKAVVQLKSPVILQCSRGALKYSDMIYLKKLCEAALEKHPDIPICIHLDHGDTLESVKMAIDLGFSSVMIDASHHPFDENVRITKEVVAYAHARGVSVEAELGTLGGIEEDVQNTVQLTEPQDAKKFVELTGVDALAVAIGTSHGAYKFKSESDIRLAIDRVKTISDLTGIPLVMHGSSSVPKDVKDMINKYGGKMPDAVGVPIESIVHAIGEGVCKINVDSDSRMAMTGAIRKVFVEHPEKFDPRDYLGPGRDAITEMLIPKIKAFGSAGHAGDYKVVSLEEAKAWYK
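40 nM FBPA preincubated 10 min at RT with compound (up to 57.5 uM final), then substrate plus GAPDH/TPI/NAD/arsenate coupling and diaphorase/resazurin added. Fluorescence read after 20 min at RT, 525/598 nm.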
* hit, by the source's call. Unless noted, calls follow the shape of the dose curve; as a rule, active = well fitted curve in the direction sought with a large enough effect; inconclusive = small, poorly fitted or top-dose-only effect, or another doubt; inactive = no such curve, though single readings can be large; an effect the other way counts as inactive or inconclusive.

Cc1ccc(-c2nn3c(C)nnc3s2)cc1NCc1c(F)cccc1Cl was read as NS1 function inh -74.8%, Pf growth 48h inconclusive, Cycloheximide cs -2.5, Shiga inhibitor -9.3, Pf growth 96h 1.2% and FBPA Giardia inh 1.0%.
`O=C(CCCOc1ccccc1)N1CCCc2ccccc21` gave NS1 function inh -22.0%, Pf growth 48h -0.4%, Cycloheximide cs 49.1*, Shiga inhibitor 132.3*, Pf growth 96h 15.4% and FBPA Giardia inh 11.5%.
`CCOP(=O)(O)c1cccc(OCCOCCOc2cccc(P(=O)(O)OCC)c2)c1` gave Pf growth 48h 7.7%, Cycloheximide cs -3.6, Shiga inhibitor 27.9, Pf growth 96h -24.9% and FBPA Giardia inh 6.7%.
Cc1ccc2c(c1)cc(C(=O)NCc1ccccc1)n2C was read as NS1 function inh -9.6%, Pf growth 48h 0.2%, Cycloheximide cs 10.1, Shiga inhibitor -2.1, Pf growth 96h -8.6% and FBPA Giardia inh -3.7%.
CCc1ccc(NS(=O)(=O)c2ccc3[nH]c(=O)[nH]c3c2)cc1 was read as NS1 function inh 1.3%, Pf growth 48h -21.2%, Cycloheximide cs 10.5, Shiga inhibitor 8.5, Pf growth 96h 3.1% and FBPA Giardia inh 0.1%.
Screening Cc1cccn2c(=O)c3cc(C(=O)NCc4ccco4)c(=N)n(CCc4ccccc4)c3nc12 returned NS1 function inh -1.1%, Pf growth 48h 0.586µM*, Cycloheximide cs 17.1*, Shiga inhibitor 46.2*, Pf growth 96h 0.586µM* and FBPA Giardia inh -2.2%.
`COc1cc(NC(=O)CN(C)S(=O)(=O)c2ccc(-c3ccc(=O)[nH]n3)s2)cc(OC)c1` gave NS1 function inh 10.3%, Pf growth 48h inconclusive, Cycloheximide cs 2.7, Shiga inhibitor -16.5, Pf growth 96h 37.7% and FBPA Giardia inh 3.3%.
Screening CCCCC/C=C\C/C=C\C[C@H](O)/C=C/C=C\CCCC(=O)O returned FBPA Giardia inh 6.5%.
N#Cc1ccc(CSc2nnc3[nH]c(=O)cc(N)n23)cc1 was read as Pf growth 48h 4.15µM*, Cycloheximide cs 8.2, Shiga inhibitor 20.8, Pf growth 96h -37.6% and FBPA Giardia inh -13.1%.
Screening Cc1ccc(-c2cc(C(F)(F)F)nc(SCC(=O)c3cccc([N+](=O)[O-])c3)n2)cc1 returned NS1 function inh -8.7%, Pf growth 48h inconclusive, Cycloheximide cs -3.1, Shiga inhibitor -3.7, Pf growth 96h 13.1µM* and FBPA Giardia inh -2.5%.
Cc1ccc(C2(c3ccc(C)cc3)CC2C(=O)NCc2cccnc2)cc1 (stereo not given) was read as NS1 function inh -3.8%, Pf growth 48h -25.5%, Cycloheximide cs -4.1, Shiga inhibitor -12.1, Pf growth 96h 1.85µM* and FBPA Giardia inh -0.2%.
`COc1ccc(Nc2nc(C(=O)N3CCc4ccccc4C3)cs2)cc1` gave NS1 function inh 9.1%, Pf growth 48h inconclusive, Cycloheximide cs 4.9, Shiga inhibitor -19.7, Pf growth 96h -27.3% and FBPA Giardia inh 12.0%.
CCOc1ccc(NC(=O)CCNc2c(N3CCCC3)c(=O)c2=O)cc1 was read as NS1 function inh 1.6%, Pf growth 48h 2.3%, Cycloheximide cs 0.3, Shiga inhibitor 14.6, Pf growth 96h 53.9% and FBPA Giardia inh -0.1%.
For CCSc1nnc(-c2c[nH]c3ccccc23)o1 the results were NS1 function inh -36.6%, Pf growth 48h 48.6%, Cycloheximide cs 43.7*, Shiga inhibitor 87.9*, Pf growth 96h -26.9% and FBPA Giardia inh -1.4%.
For CCOC(=O)c1ccc(NC(=O)C2CCN(S(=O)(=O)c3ccccc3)CC2)cc1 the results were NS1 function inh -49.7%.
`O=C(Nc1cccc(Cl)c1)Nc1nnc(-c2ccncc2)s1` gave NS1 function inh -24.5%, Pf growth 48h 11.7µM*, Cycloheximide cs -0.7, Shiga inhibitor 28.4, Pf growth 96h 5.22µM* and FBPA Giardia inh -4.8%.
Screening O=S(=O)(Cc1nnnn1-c1ccccc1)c1ccc(F)cc1 returned NS1 function inh 17.7%, Pf growth 48h -0.5%, Cycloheximide cs -0.3, Shiga inhibitor -2.9 and Pf growth 96h -8.8%.
CCC(/C=N/NC(=O)c1ccccc1F)CC was read as Pf growth 48h 10.7%, Cycloheximide cs 5.8, Shiga inhibitor 19.8, Pf growth 96h 3.1% and FBPA Giardia inh -0.5%.
